Only some compounds are listed: those with a hit (about 3% of all), similar ones and a draw of the others.
SKKanGAS inh – S. pyogenes SKKanGAS growth inhibitors in kanamycin, primary screen, streptokinase expression inhibitor project, SKKanGAS strain, BacTiter-Glo luminescence; 300,000 tested, 1.3% active; inhibition, % at 7.5 µM; 6 h;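 active means mean replicate score, as percent of positive control median, at least 50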;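 further: strain carries kanamycin resistance gene driven by streptokinase promoter and grows in 40 µg/ml kanamycin; loss of luminescence reflects streptokinase promoter inhibition or plain growth inhibition; 0% = median of DMSO wells and 100% = positive control at its reference dose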
aSyn UTR inh – MLPCN primary screen, SNCA 5' untranslated region; alpha-synuclein 5'UTR reporter, inhibitor activity; 300,000 tested, 0.82% active; AID 1813, 2009; inhibition, % (tested at 7.5 µM); in the data active means inhibition above about 60%;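 further: H4 neuroglioblastoma cells stably carrying SNCA 5'UTR luciferase fusion; 0% = DMSO wells and 100% = positive control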
IEC-6 cytotox – cytotoxicity in IEC-6 intestinal epithelial cells, primary screen, cytotoxicity control for KLF5 inhibitor project, cell-based, luminescence; inhibition, % at 5 µM; AID 1825, 2009; IEC-6 cytotoxicity, luminescence viability; 290,000 tested, 0.78% active; in the data active means inhibition above about 22%;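 further: 0% = plate median of test compound wells and 100% = cytotoxic reference compound wells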
KLF5 inhibitor – KLF5 expression inhibitors, primary screen, DLD-1 cells, luminescence; AID 1700, 2009; 290,000 tested, 0.23% active; DLD-1 KLF5 promoter-luciferase reporter; inhibition, % at 5 µM;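 active means inhibition above a per-plate limit of that plate's mean compound inhibition plus 3 SD, cut at about 60% in these data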;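 further: 0% = DMSO wells and 100% = LY294002 at 200 µM; higher means less KLF5 promoter-driven luciferase light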
CSC inhib – cancer stem cell viability inhibitors, primary screen, luminescence. 300,000 tested, 1.1% active. cancer stem cell-like cells viability. inhibition, % at 7.5 µM. AID 2717, 2010; in the data active means inhibition above about 75%; tested in HMLE shEcad cells
* = called active by the depositor; ? = inconclusive; . = no result shown.

SMILES | SKKanGAS inh | aSyn UTR inh | IEC-6 cytotox | KLF5 inhibitor | CSC inhib
CN(c1ccccc1)S(=O)(=O)c1cccc(NC(=O)CSc2ncc(C(F)(F)F)cc2Cl)c1 | 7 | -3 | 2 | -41 | 23
C[C@H]1CN([C@@H](C)CO)C(=O)c2cccc(NC(=O)Nc3ccc(C(F)(F)F)cc3)c2O[C@@H]1CN(C)S(=O)(=O)c1ccc(Cl)cc1 | . | . | . | . | 130*
COc1ccc(-c2csc(NC(=S)NC(=O)c3ccco3)n2)cc1Br | -16 | 4 | -8 | -40 | 72
Nn1cnnc1N/N=C/c1ccc(F)cc1 | 4 | -2 | -4 | -18 | -11
CN(Cc1cccnc1)C(=O)CNC(=O)c1ccc(Cl)cc1Cl | -15 | 1 | 3 | 10 | 4
Cc1ccc(-c2csc3nc[nH]c(=S)c23)cc1 | 34 | -8 | -3 | -5 | 10
COC(=O)c1ccc(Cn2nc(C)cc2C)cc1 | 2 | -71 | -3 | -34 | -9
CCCn1c(SCC(=O)NCC)nc2sc3c(c2c1=O)CCC3 | 3 | 25 | 3 | -10 | -15
Clc1cccc(Cl)c1-c1noc(CN2CCOCC2)n1 | 0 | -14 | -2 | -29 | 9
CCOc1cc(/C=N\NC(N)=O)cc(Br)c1OC(C)C | -6 | 62* | 4 | 27 | -10
CCN(CCCn1c(SCC#N)nc2ccccc2c1=O)c1ccccc1 | 61* | 43 | -7 | -7 | 13
CC(C(=O)NC1C(=O)N2C(C(=O)O)=C(CSc3nnnn3C)CSC12)n1cc(Cl)cn1 (centres undefined) | 105* | 6 | 0 | -6 | -6
COc1ccc(/C=C/C(=O)NC(=S)NNC(=O)c2c(-c3ccccc3)noc2C)cc1 | 89* | 5 | 0 | -16 | 5
OCc1ccc(O)c2ncccc12 | 5 | 66* | -6 | -7 | -3
CC1CCc2nc(NC(=O)c3ccco3)sc2C1 (centres undefined) | 7 | 88* | 3 | -9 | 1
COc1ccc(Nc2nc(NN)nc(Nc3ccc(OC)cc3)n2)cc1 | 50* | 0 | -1 | -30 | .
C/C(=N/NC(=O)c1cccs1)c1c(C)[nH]n(-c2nc3ccccc3s2)c1=O | 55* | -10 | 42* | -80 | 59
Cc1nc(-c2ccccn2)nc(SCC(=O)c2ccc(F)cc2)c1Cl | 85* | -10 | 0 | -41 | -16
O=C(Oc1ccc(Cl)c2cccnc12)c1cccnc1 | 68* | 15 | 8 | 23 | 72
Cc1[nH][nH]c(=O)c1C(c1c(C)[nH][nH]c1=O)c1cn(Cc2ccc(F)cc2)c2ccccc12 | . | . | -12 | 2 | 28
Cc1ccc(-n2nnnc2SCC(=O)c2cc(C)n(-c3cc(C)on3)c2C)c(C)c1 | ? | -6 | -3 | -9 | 140*
O=C(Nc1nc2ccccc2n1CCN1CCOCC1)c1cn(-c2ccccc2)nc1-c1ccccc1 | 85* | 83* | -5 | -4 | 57
CCC1(C)Cc2ccccc2-c2nc(-c3ccccc3)oc(=O)c21 (centres undefined) | 54* | -1 | -5 | 0 | 44
CCN(C(=O)COC(=O)c1cccnc1SC)c1c(N)n(Cc2ccccc2)c(=O)[nH]c1=O | . | . | . | . | -14
Cc1cc(C)cc(NC(=S)NCCSc2ccc(Cl)cc2)c1 | 50* | 3 | 2 | -28 | .
SMILES | SKKanGAS inh | aSyn UTR inh | IEC-6 cytotox | KLF5 inhibitor | CSC inhib
S=C1Cc2ccccc2N1 | ? | 35 | 7 | -18 | .
Cc1ccc(/C=C/C(=O)OCC(=O)NC(C)C)o1 | 0 | 1 | 0 | -20 | -7
Cc1ccc(C(=O)NC(=S)Nc2cccc3c(C)cc(C)nc23)cc1 | 79* | -32 | 3 | -1 | 18
Cc1ccnc(NC(=O)c2ccc([N+](=O)[O-])o2)c1 | 17 | -32 | 6 | -80 | 13
S=C(Sc1ccc(Cl)cc1)Sc1ccc(Cl)cc1 | 37 | -47 | -1 | -8 | 77*
O=c1c2cc(Cl)ccc2[nH]c(=S)n1Cc1cccs1 | 1 | 19 | 8 | 12 | 29
Cc1onc(-c2c(Cl)cccc2Cl)c1NC(=O)NNc1ccccc1 | 3 | 3 | -7 | -30 | 3
O=Nc1c(O)n(Cc2ccc(Cl)cc2)c2ccccc12 | 8 | 14 | 2 | -14 | 29
Cc1ccc(S(=O)(=O)N2CCN(C(=O)CCC(=O)NCc3ccc(F)cc3)CC2)cc1 | 5 | -13 | -6 | -42 | 11
CCCCCn1c(=O)[nH]c2cc(C(=O)NCCCN(CC)CC)ccc2c1=O | 1 | 9 | -8 | -25 | 29
CCCCCCCCCCS(=O)(=O)N/N=C/c1ccc([N+](=O)[O-])cc1 | 14 | 16 | 0 | -23 | 86*
Cc1cc(C)cc(NC(=S)N2CC(C)OC(C)C2)c1 (centres undefined) | . | . | 4 | 1 | -7
Nc1nc(-c2ccccn2)nc(N)c1Cc1ccc(Cl)cc1Cl | 114* | 30 | 2 | -6 | -10
Cc1cc(C)c(C(=O)CC(=O)c2ccccc2Cl)c(O)c1 | 83* | -29 | -2 | -25 | .
CC(=O)Nc1ccc(S[C@@H](CCN2CC[C@H](C(C)(C)C)CCC2=O)c2ccccc2)cc1 | . | . | . | . | -2
Cc1nn(C)c2ncc(C(=O)c3cc(F)ccc3O)cc12 | -2 | 15 | -5 | -27 | -11
Cc1ccc(S(=O)(=O)NCc2cn3ccccc3n2)c(C)c1 | -6 | 12 | 1 | -38 | -6
COC(=O)c1ccccc1NC(=O)Cn1nc2n(C)c3ccccc3n2c(=O)c1=O | 5 | -29 | -8 | -31 | .
CC(C)c1ccc(/C=N/Nc2ccc(C(=O)O)cc2)cc1 | -11 | 85* | 0 | 32 | -17
Cc1ccc(NC(=O)CN2C(=O)S/C(=C/c3ccc(-c4cccc(C(=O)O)c4)o3)C2=O)cc1 | . | . | 3 | -19 | .
Cn1c(O)c(N=NC(=S)Nc2ccccc2F)c2cc(S(=O)(=O)N3CCOCC3)ccc21 | ? | 95* | -8 | -6 | .
O=C(Cc1cccc2ccccc12)Nc1ccc(-c2cc3ccccc3oc2=O)cc1 | 4 | 65* | 0 | 25 | 5
C1CCC(c2nn3c(-c4n[nH]c5c4CCC5)nnc3s2)CC1 | 2 | ? | -4 | -21 | 4
Cn1c(SCC(=O)N2CCc3ccccc32)nnc1-c1ccc(S(=O)(=O)N2CCCC2)cc1 | 11 | 7 | -6 | -5 | -10
CCOC(=O)C(=NCCOC)NNc1cc(Cl)ccc1Cl | -7 | -20 | 9 | 6 | 9
S=c1[nH]nc(C2CCCCC2)n1/N=C/C(Cl)=C\c1ccccc1 | -3 | -75 | 0 | -10 | 109*
